Screening data: PubChem, National Center for Advancing Translational Sciences (NCATS)
CtBP-E1A blk: qHTS Assay for Inhibitors of the CtBP/E1A Interaction; 340,000 compounds, 0.49% hits; CtBP / adenovirus E1A interaction (AlphaScreen); activity change, % (test concentration not listed); AlphaScreen GST-E1A/His-CtBP binding, 1536-well; hits give low values; in the data active = activity change below about -65%; inconclusive = mostly about -30% to -63%; also: % is scaled to controls: 0 for no effect and ±100 for the full control effect
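GST-E1A and His-tagged CtBP (125 nM each as 5X stock) were preincubated with pin-transferred compound for 2 h at 37 °C in the dark, then glutathione donor and nickel acceptor beads were added for 1 h before AlphaScreen reading.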
Gal4-VP16 FLuc: VP16 counterscreen qHTS for inhibitors of ROR gamma transcriptional activity; Drosophila S2 Gal4-VP16 UAS-luciferase, luminescence, 20 h; Potency, µM (highest dose often 53.6 µM), for inactives: at the highest dose activity, negative = inhibition, hits mostly inhibitors; 310,000 compounds, 3.5% hits;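 also: Gal4-VP16 expression switched on by copper sulfate through the metallothionein promoter; potency is read from the fitted curve at half-maximal effect; % is scaled to controls: 0 for no effect and ±100 for the full control effect; nearly all actives have a fitted effect of over 50% in size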
MBNL1-CUG inh: qHTS Assay for Inhibitors of MBNL1-poly(CUG) RNA binding; AID 2675, 2010; 280,000 compounds, 0.036% hits; TR-FRET MBNL1-His/biotin-(CUG)12 binding, 665/545 ratio; Potency, µM (highest dose often 57.5 µM), for the others: top-dose activity change, negative = inhibition, usual class: inhibitors; Muscleblind-like protein 1 (Homo sapiens), Q9NR56; active = well fitted inhibition curve with a large enough effect in the signal ratio, with a control signal flat, not every such curve was filed as active; inconclusive = small, poorly fitted or top-dose-only effect, or effect the other way, or a change in a side signal; inactive = no such curve, though single readings can be large or run the other way; the % refers to the signal ratio; also: potency is read from the fitted curve at half-maximal effect; % is scaled to controls: 0 for no effect and ±100 for the full control effect
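TR-FRET between His-tagged MBNL1 and biotin-(CUG)12 RNA, detected with Tb anti-His antibody (0.055 ng/ul) and streptavidin-XL665 (5 nM), 60 min at room temperature. Compounds titrated 92 nM to 58 uM; 665/545 nm ratio normalized to buffer and complex controls.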
RORgamma inh: qHTS for inhibitors of ROR gamma transcriptional activity. Nuclear receptor ROR-gamma (Mus musculus), P51450. Drosophila S2 Gal4-RORgamma UAS-luciferase reporter, 20 h. Potency, µM (top dose mostly 53.6 µM), for the others: top-dose activity change, negative = inhibition, usual class: inhibitors. 310,000 compounds, 5.4% hits. AID 2551, 2010; also: potency is read from the fitted curve at half-maximal effect; % is scaled to controls: 0 for no effect and ±100 for the full control effect; nearly all actives have a fitted effect of over 60% in size
Target sequence (P51450 whole entry, looked up, the tested form may be a part): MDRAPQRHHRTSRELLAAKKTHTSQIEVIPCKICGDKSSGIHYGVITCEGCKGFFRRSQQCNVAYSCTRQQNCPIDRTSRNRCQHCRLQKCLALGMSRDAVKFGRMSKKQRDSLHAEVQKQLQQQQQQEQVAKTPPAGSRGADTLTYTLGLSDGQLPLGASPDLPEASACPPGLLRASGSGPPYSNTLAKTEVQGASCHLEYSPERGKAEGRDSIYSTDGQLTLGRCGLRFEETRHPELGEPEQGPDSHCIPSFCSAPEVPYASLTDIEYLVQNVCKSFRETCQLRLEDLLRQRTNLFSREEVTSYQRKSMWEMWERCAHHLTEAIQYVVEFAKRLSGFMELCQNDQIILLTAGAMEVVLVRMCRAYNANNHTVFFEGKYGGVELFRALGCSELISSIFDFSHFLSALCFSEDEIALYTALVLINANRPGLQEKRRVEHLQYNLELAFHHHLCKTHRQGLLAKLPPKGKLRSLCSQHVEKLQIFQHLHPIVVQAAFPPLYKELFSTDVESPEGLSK
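Read-out: Photinus luciferase luminescence; inhibitors lower reporter signal. Insect Schneider cells with Gal4-ROR gamma fusion under metallothionein promoter, UAS reporter; 700 uM final copper sulfate induction, 20 hr, ambient temperature.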
CBFb RUNX1 block: qHTS Assay for Compounds Blocking the Interaction Between CBF-beta and RUNX1 for the Treatment of Acute Myeloid Leukemia | Runt-related transcription factor 1 (Homo sapiens) + Core-binding factor subunit beta … | AlphaScreen CBFb-His/RUNX1-biotin binding, biochemical | Potency, µM (doses to about 59.8 µM), for inactives: at the highest dose activity, negative = inhibition, usual class: inhibitors | 230,000 tested, under 10 active; also: % of control where 0% means no effect
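CBF-beta (His) and RUNX1 (biotin), 30 nM each; 20 min preassociation; + compound, 15 min; + beads 50 ng each (Ni, streptavidin), 90 min; RT; AlphaScreen read.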
Six1-Eya2 inh: qHTS Assay for Inhibitors of the Six1/Eya2 Interaction | Homeobox protein SIX1 (Homo sapiens) + Protein phosphatase EYA2 (Homo sapiens), … | AID 651725, 2012 | AlphaScreen GST-Six1/His-Eya2 binding, biochemical; hits give low values | activity change, % (test concentration not listed) | 360,000 compounds, 0.56% hits; in the data active = activity change below about -65%; inconclusive = mostly about -30% to -63%; also: % is scaled to controls: 0 for no effect and ±100 for the full control effect
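GST-Six1 + His-Eya2 (5X stock: 250/500 nM); Tris pH 8.0, 300 mM NaCl, 0.05% BSA, 0.02% Tween 20; GSH donor/Ni acceptor beads; 1 h 37 °C dark; AlphaScreen readout.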
The depositor's hits bear a star; u = inconclusive; x = no result shown; [ ] = remark or other dose. An excerpt weighted towards active compounds, which were near 5.5% of everything screened. Unless noted, calls follow the shape of the dose curve; as a rule, active = well fitted curve in the direction sought with a large enough effect; inconclusive = small, poorly fitted or top-dose-only effect, or another doubt; inactive = no such curve, though single readings can be large; an effect the other way counts as inactive or inconclusive.

SMILES	CtBP-E1A blk	Gal4-VP16 FLuc	MBNL1-CUG inh	RORgamma inh	CBFb RUNX1 block	Six1-Eya2 inh
C=CCn1c(-c2c[nH]c3ccccc23)n[nH]c1=S	0	u	-13%	3%[10 µM]	-7%	2
CCc1ccc(C=C2SC(=S)N(CCCC(=O)Nc3ccc(C(=O)O)cc3)C2=O)cc1	-11	x	x	x	x	-12
Cc1n[nH]c(=O)nc1N/N=C/c1ccco1	u	u	u	u	-22%	-68*
Cc1ccc[n+](CC(=O)Nc2cc(C(F)(F)F)ccc2Cl)c1	10	-3%	-1%	-19%	11%	0
COc1cccc(OC)c1C(=O)NCCc1ccccc1	8	x	x	x	x	2
COc1ccc2c(C)nc(Nc3nc(-c4ccccc4)cc(=O)[nH]3)nc2c1	-17	4µM*	5%	4.5µM*	-2%	-23
O=[N+]([O-])c1ccccc1N/N=C/c1c[nH]c2ccccc12	-78*	u	u	24%	x	-84*
O=c1cc(-c2ccccc2)[nH]n2cnnc12	-8	5%	-3%	17%	x	0
O=C1C(Cl)=C(NCCCO)C(=O)c2ccccc21	u	u	u	11µM*	-8%	-19
Oc1csc(Cc2nc(-c3ccc4ccccc4c3)cs2)n1	-5	-36%	18%	11µM*	-11%	1
O=S(=O)(c1cccc(COc2c(Cl)cccc2Cl)c1)N1CCOCC1	35	x	x	x	x	53
Cc1ccc(CNC(=S)Nc2cc(C)ccc2OC(F)F)cc1	2	u	-5%	4.5µM*	20%	2
O=C(CCCCl)NC(=S)Nc1cc(C(F)(F)F)ccc1N1CCOCC1	x	u	-3%	7.9µM*	0%	-1
CC1(C)CC(=O)c2sc(NC(=O)c3cccs3)nc2C1	2	5.6µM*	39%	5µM*	11%	1
CCCC(=O)NC(=S)Nc1nc(-c2ccc(OC)cc2)cs1	14	-16%	2%	8.9µM*	4%	1
CCc1c(C)sc(NC(=S)N2CCN(C(=O)C3CCCO3)CC2)c1C(=O)OC (configuration not stated)	-15	23%	38%	1%	x	-10
Fc1ccccc1/C=C1\CCCC2=C1NC(=S)NC2c1ccccc1F (configuration not stated)	x	11µM*	-5%	2.5µM*	u	-17
Cc1ccccc1N1CCN(C2CCCN(C(=O)CCN3CCCO3)C2)CC1 (configuration not stated)	-4	-3%	1%	-13%	x	-2
Clc1cccc(CSc2nccn2-c2ccccc2)c1	-25	-4%	-8%	5µM*	-16%	u
Cc1ccc(-c2cc(-c3ccc(C)cc3O)[nH]n2)cc1	x	7.1µM*	-3%	4µM*	x	2
Nc1nc(-c2ccccc2)c(N=Nc2ccccc2Cl)s1	-67*	u	36%	-4%	x	-76*
COc1ccccc1C(c1c(N)n(C)c(=O)n(C)c1=O)C(C)[N+](=O)[O-] (configuration not stated)	6	5%	-6%	-1%	4%	2
CCOc1ccc(NC(=S)NCc2ccc3[nH]c(C)cc3c2)cc1	x	10µM*	-24%	2.5µM*	-18%	-68*
Cc1cccc(C(O)(C(=O)NNc2ccc3ccccc3n2)c2cccc(C)c2)c1	5	13µM*	11%	10µM*	0%	6
NC(=Nc1ccc(N)cc1)C(N)=Nc1ccc(N)cc1	u	-4%	u	18%	x	-65*
SMILES	CtBP-E1A blk	Gal4-VP16 FLuc	MBNL1-CUG inh	RORgamma inh	CBFb RUNX1 block	Six1-Eya2 inh
CCOC(=O)C(CC)/C(C)=N\NC(=O)c1ccccc1O (configuration not stated)	23	13µM*	-9%	10µM*	-24%	-12
CN1C(=O)/C(=C/c2ccc(OCc3cccc(F)c3)cc2)NC1=S	6	u	4%	7.1µM*	x	0
COc1ccc2c(c1)C(=O)[C@@H](OC(=O)NS(=O)(=O)c1ccc(C)cc1)[C@H](c1ccc(OC)c(Br)c1)O2	x	6%	x	-33%	1%	x
N#Cc1ccc(NC(=S)Nc2ccccc2)cc1	-7	-2%	x	-17%	9%	1
S=C(NCCc1ccccc1)N1CCC2CC1c1c(Cl)cccc12 (configuration not stated)	7	x	x	x	x	-10
O=C(Nc1nnc(SCC(=O)N2CCCc3ccccc32)s1)c1cccc2ccccc12	3	5%	x	u	u	2
O=C(COC(=O)C1CCC1)NCc1ccc(F)cc1	2	x	x	x	x	5
Cc1cc(C)n(-c2nc(NC(C)(C)C)nc(NC(C)(C)C)n2)n1	-5	u	-15%	2µM*	-8%	-1
CCOC(=O)c1ccc(NC(=S)N2CCN(CCN=CC3=C(O)CC(C)(C)CC3=O)CC2)cc1	0	u	u	13µM*	-9%	14
COc1cnc(-c2ccccc2)nc1Oc1ccccc1C	13	-16%	10%	29%	u	32
CCCn1c(C(C)Nc2nc(-c3ccc(C)cc3)cs2)nc2cc(Cl)c(Cl)cc21 (configuration not stated)	-4	-8%	0%	11µM*	x	-7
Cc1cc(C)cc(NC(=O)c2ccc(CSc3nnnn3C)cc2)c1	-13	-3%	10%	10%	-1%	-6
CCOc1cccc2sc(Nc3nc4ccc(NC(C)=O)cc4s3)nc12	9	4µM*	x	3.5µM*	-2%	4
CC1CC(C)(C)NC(=S)N1CCC(=O)N1c2ccccc2CC1C (configuration not stated)	2	18µM*	0%	4µM*	6%	-3
Cc1ccc(NC(=O)CN(C)C(=O)CCC(=O)N2CCOCC2)cc1	7	x	x	x	x	1
C=CCSc1n[nH]c2nc3c(c(=O)n12)C1(CCCC1)Cc1ccccc1-3	0	11µM*	2%	5.6µM*	16%	3
NNC(=O)c1cc2c(ccc3ccccc32)o1	0	-8%[10 µM]	8%	-39%	-2%	-3
O=[N+]([O-])c1ccc(/C=N/Nc2nc(N3CCCCC3)nc(N3CCCCC3)n2)o1	0	1%	u	-28%	-15%	-12
Cc1ccsc1/C=N/NC(=S)NCCc1ccccc1	-1	6.3µM*	-10%	1µM*	-20%	-14
CCc1ccc2oc(-c3cc(N=Cc4cccc(OC)c4O)ccc3O)nc2c1	u	u	-3%	11µM*	0%	u
